Results on 16 compounds are retold here after ChEMBL document CHEMBL1961873, “Compounds: GSK PKIS; Assays: Nanosyn kinase panel” (2012).

Assay [1] concerns the target Serine/threonine-protein kinase pim-2 (Homo sapiens) (UniProt Q9P1W9). The conditions noted are these: at 1 µM.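 Further: each value is a mean of the inhibition measurements against the kinase.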
For assay [2], the target named is Serine/threonine-protein kinase pim-3 (Homo sapiens) (UniProt Q86V86). The conditions noted are these: at 0.1 µM.
Assay [3] has the same target. The conditions noted are these: at 1 µM.
Assay [4] addresses T1, MAP kinase-activated protein kinase 5 (Homo sapiens) (UniProt Q8IW41).
T1 sequence (whole entry): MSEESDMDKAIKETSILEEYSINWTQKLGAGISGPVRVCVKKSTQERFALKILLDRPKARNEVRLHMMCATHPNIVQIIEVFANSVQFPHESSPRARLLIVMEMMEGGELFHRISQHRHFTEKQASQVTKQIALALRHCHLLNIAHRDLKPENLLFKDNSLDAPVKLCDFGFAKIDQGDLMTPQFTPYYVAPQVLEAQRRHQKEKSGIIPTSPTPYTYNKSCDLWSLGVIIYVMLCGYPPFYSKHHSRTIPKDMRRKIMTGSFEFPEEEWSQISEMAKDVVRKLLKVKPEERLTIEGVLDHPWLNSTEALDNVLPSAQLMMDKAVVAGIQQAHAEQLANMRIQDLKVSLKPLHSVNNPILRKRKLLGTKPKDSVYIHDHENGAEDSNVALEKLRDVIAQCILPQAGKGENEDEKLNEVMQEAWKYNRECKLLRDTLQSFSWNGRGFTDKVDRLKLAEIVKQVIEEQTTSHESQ
The conditions noted are these: at 0.1 µM.

The target of assay [5] is T1, MAP kinase-activated protein kinase 5 (Homo sapiens). To be noted: at 1 µM.
Assay [6] deals with Serine/threonine-protein kinase SIK1 (Homo sapiens) (UniProt P57059). The conditions noted are these: at 0.1 µM.
Sequence of Serine/threonine-protein kinase SIK1 (Homo sapiens) (P57059 whole entry): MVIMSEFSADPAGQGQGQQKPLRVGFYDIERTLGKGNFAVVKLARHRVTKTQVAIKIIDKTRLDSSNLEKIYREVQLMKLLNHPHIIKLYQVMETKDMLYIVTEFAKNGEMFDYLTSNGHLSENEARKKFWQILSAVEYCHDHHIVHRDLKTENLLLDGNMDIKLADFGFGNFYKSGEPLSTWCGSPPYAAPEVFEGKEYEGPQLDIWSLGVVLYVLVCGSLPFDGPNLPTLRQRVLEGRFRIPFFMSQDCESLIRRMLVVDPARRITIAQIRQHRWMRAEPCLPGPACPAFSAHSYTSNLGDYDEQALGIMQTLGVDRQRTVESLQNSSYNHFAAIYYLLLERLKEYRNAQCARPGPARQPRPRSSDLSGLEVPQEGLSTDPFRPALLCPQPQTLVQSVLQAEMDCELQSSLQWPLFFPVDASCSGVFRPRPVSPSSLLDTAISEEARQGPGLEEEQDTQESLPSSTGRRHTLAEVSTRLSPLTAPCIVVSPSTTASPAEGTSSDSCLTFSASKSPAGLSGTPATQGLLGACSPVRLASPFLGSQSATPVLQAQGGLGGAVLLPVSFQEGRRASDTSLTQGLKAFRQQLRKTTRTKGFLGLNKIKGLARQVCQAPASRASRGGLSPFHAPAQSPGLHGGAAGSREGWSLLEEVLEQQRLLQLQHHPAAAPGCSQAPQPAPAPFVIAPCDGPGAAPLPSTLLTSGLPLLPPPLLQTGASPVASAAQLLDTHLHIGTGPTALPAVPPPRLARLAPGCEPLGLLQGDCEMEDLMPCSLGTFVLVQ
Assay [7] shares this target. To be noted: at 1 µM.
Assay [8] has as its target Serine/threonine-protein kinase SIK2 (Homo sapiens) (UniProt Q9H0K1). To be noted: at 0.1 µM.
The target is the same in assay [9]. To be noted: at 1 µM.
Assay [10] concerns the target T2, Serine/threonine-protein kinase TBK1 (Homo sapiens) (UniProt Q9UHD2).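 Further: values are the mean TBK1 inhibition, taken from the GSK PKIS screening data.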
T2 sequence (whole entry): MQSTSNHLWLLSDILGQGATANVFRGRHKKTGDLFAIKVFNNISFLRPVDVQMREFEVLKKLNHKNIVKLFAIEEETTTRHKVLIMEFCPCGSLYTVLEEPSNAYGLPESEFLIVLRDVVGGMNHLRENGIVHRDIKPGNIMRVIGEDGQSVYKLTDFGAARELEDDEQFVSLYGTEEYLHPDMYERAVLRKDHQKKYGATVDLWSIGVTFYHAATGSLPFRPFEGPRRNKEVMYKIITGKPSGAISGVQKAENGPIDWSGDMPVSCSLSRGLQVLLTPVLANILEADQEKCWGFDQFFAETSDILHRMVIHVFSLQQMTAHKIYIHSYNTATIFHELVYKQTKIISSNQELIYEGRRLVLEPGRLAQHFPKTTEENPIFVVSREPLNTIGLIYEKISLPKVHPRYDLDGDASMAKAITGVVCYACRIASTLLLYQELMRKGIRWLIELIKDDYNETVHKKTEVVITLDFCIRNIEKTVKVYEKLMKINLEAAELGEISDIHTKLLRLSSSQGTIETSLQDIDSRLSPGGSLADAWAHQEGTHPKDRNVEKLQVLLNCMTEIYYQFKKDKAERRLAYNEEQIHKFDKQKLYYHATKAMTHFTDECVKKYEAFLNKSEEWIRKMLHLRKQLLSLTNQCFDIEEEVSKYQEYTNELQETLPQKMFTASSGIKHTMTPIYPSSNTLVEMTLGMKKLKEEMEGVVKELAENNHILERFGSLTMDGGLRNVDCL
The conditions noted are these: at 0.1 µM.

Sequence of Serine/threonine-protein kinase pim-2 (Homo sapiens) (Q9P1W9 whole entry, looked up): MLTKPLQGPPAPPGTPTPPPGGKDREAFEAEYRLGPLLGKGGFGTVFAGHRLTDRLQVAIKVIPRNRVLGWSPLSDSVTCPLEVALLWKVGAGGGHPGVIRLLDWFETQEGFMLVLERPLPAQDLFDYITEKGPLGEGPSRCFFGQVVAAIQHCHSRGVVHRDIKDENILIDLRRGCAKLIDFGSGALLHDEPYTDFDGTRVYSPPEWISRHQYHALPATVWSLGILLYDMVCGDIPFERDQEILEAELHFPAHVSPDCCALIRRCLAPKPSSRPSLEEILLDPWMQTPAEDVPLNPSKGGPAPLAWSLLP
Sequence of Serine/threonine-protein kinase SIK2 (Homo sapiens) (Q9H0K1 whole entry, looked up): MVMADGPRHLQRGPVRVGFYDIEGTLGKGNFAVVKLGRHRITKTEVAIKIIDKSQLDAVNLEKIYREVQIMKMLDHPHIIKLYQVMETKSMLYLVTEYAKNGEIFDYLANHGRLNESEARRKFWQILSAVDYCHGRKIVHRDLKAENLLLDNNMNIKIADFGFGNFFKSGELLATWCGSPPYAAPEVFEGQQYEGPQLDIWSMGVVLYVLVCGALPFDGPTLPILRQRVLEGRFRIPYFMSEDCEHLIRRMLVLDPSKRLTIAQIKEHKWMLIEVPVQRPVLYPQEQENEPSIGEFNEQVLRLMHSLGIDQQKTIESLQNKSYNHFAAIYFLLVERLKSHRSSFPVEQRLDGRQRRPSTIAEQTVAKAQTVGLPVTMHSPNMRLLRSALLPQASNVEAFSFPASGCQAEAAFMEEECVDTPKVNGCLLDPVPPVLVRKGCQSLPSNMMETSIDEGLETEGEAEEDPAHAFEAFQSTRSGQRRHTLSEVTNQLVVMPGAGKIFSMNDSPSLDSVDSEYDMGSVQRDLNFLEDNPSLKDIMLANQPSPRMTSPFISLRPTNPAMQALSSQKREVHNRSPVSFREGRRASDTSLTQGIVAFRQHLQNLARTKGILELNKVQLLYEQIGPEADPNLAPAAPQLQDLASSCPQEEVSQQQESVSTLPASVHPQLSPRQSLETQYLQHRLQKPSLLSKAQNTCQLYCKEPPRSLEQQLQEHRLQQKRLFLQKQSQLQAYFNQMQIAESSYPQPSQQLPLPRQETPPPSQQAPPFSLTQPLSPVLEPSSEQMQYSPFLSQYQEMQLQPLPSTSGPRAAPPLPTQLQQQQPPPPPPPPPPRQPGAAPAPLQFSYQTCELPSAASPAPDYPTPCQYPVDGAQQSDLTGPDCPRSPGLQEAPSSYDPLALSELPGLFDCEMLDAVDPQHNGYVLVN

By inhibition is commonly meant the drop in the measured response relative to a control, in per cent. In the case of `CCOc1ccc2c(-c3ccnc(Nc4cc(OC)cc(C(F)(F)F)c4)n3)cnn2n1`, the inhibition in assay [1] is -0.11%; in assay [2], 1.13%; in assay [3], 1.42%; in assay [4] it was -0.27%; in assay [5], -0.8%; in assay [6], 2.02%. For the same compound, the inhibition in assay [7] is 6.72%; in assay [8] it was -0.16%; in assay [9], 2.02%; in [10], -0.57%.

Regarding `COc1ccc(-c2nn3ncccc3c2-c2ccnc(Nc3ccc(F)c(F)c3)n2)cc1`, the inhibition in [1] was 4.2%; in assay [2] it was 4.52%; in assay [3], 6.05%; in assay [4], 1.6%; in [5], 4.42%; in assay [6], 1.5%. For the same compound, the inhibition in assay [7] was 8.64%; in assay [8], 8.32%; in [9], 7.08%; in [10], -2.71%.

With `O=C(O[C@H]1CN[C@H](C#Cc2cc3ncnc(Nc4ccc5c(cnn5Cc5ccccc5)c4)c3s2)C1)N1CCOCC1`, the inhibition is -0.51% in assay [1]; -0.77% in [2]; -0.59% in assay [3]; -0.48% in [4]; -1.44% in [5]; -1.61% in [6]. The inhibition in assay [7] is -0.04%; in assay [8], -3.57%; in assay [9] it was 1.23%; in assay [10], -0.69%.

For `FC(F)(F)CNc1nccc(-c2cnn3ncccc23)n1`, the inhibition is 1.1% in [1]; -0.3% in assay [2]; 1.93% in assay [3]; 1.14% in assay [4]; 0.15% in assay [5]; 2.46% in assay [6]. The inhibition is 1.86% in assay [7], -0.9% in [8], 0.27% in [9] and 1.42% in assay [10].

Consider `CS(=O)(=O)Nc1ccc(-c2cc(-c3ccccc3)cc(C(N)=O)c2N)cc1`, for which the inhibition is 0.82% in [1]; 0.62% in assay [2]; 1.22% in assay [3]; 0.73% in [4]; 3.19% in assay [5]; 1.69% in assay [6]. Also, the inhibition in [7] was 7.99%; in [8] it was -1.02%; in assay [9] it was 3.58%; in [10], 1.82%.

Regarding `CN1CCC(n2cnc(-c3ccc(F)cc3)c2-c2ccnc(NCCO)n2)CC1`, the inhibition in assay [1] worked out at 2.65%; in assay [2], 1.55%; in [3] it was 5.22%; in assay [4], 1.7%; in assay [5], 4.06%; in assay [6], 2.04%. Also, the inhibition in assay [7] was 6.87%; in assay [8] it was 4.44%; in assay [9] it was 16.6%; in assay [10] it was -0.04%.

Regarding `Cc1ccc(-c2cc3c(NC(=O)C4CC4)ncnc3o2)cc1`, the inhibition in assay [1] is 1.12%; in assay [2], -0.12%; in assay [3], 4.13%; in [4], 0.83%; in assay [5], 0.27%; in assay [6], 6.5%. Also, the inhibition was 7.93% in [7], -1.22% in assay [8], 3.33% in [9] and 3.64% in assay [10].

Turning to `Fc1ccc(Nc2nccc(-c3c(-c4ccc(C(F)(F)F)cc4)nn4ncccc34)n2)cc1F`, the inhibition was 5.02% in assay [1]; -0.88% in assay [2]; -1% in assay [3]; 0.6% in assay [4]; -0.23% in assay [5]; 5.43% in assay [6]. The inhibition in assay [7] was 3.1%; in assay [8], 3.76%; in assay [9], 2.08%; in [10] it was -0.07%.

Take `COc1cc(Nc2ncc(-c3ccccc3)o2)cc(OC)c1`: the inhibition in assay [1] was 0.6%; in assay [2], 0.03%; in [3], -0.34%; in assay [4], 1.24%; in assay [5], 2.34%; in assay [6], 6.1%. Besides, the inhibition in assay [7] turned out to be 20.6%; in assay [8] it was 7.38%; in assay [9], 33.8%; in assay [10] it was 2.71%.

Take `CCCNc1cccc(-n2ncc3c(N/N=C/c4ccncc4)ncnc32)c1`: the inhibition came out at 0.32% in [1]; 3.58% in assay [2]; 4.06% in assay [3]; 0.95% in assay [4]; 1.6% in assay [5]; 3.14% in [6]. Besides, the inhibition was 9.54% in assay [7], -0.68% in [8], 21.1% in assay [9] and 2.22% in assay [10].

For `O=C(O[C@H]1CN[C@H](C#Cc2cc3ncnc(Nc4ccc5c(ccn5Cc5cc(F)ccc5F)c4)c3s2)C1)N1CCOCC1`, the inhibition is 0.17% in assay [1]; -1.4% in assay [2]; -2.6% in [3]; 1.04% in assay [4]; 0.93% in assay [5]; 5.35% in [6]. Besides, the inhibition in assay [7] is 7.23%; in assay [8] it was 2.92%; in assay [9], 7.13%; in assay [10], 2.75%.

Turning to `O=C(O[C@H]1CN[C@H](C#Cc2cc3ncnc(Nc4ccc(OCc5cccc(F)c5)c(Cl)c4)c3s2)C1)N1CCOCC1`, the inhibition stood at 0.28% in assay [1]; 0.37% in assay [2]; 1.35% in assay [3]; 2.46% in assay [4]; 4.32% in assay [5]; 2.74% in assay [6]. Further, the inhibition in assay [7] stood at 9.18%; in [8] it was 8.56%; in assay [9] it was 11.1%; in [10], 1.96%.

As to `COc1cc(N2CCN(C(C)C)CC2)ccc1Nc1nc(Nc2cccc(F)c2C(=O)O)c2cc[nH]c2n1`, the inhibition was 0.53% in [1]; 1% in assay [2]; 5.92% in assay [3]; 1.35% in assay [4]; 2.28% in assay [5]; 2.77% in assay [6]. For the same compound, the inhibition stood at 7.48% in assay [7], 5.27% in [8], 4.22% in assay [9] and 4.45% in assay [10].

Consider `c1cnn2ncc(-c3ccnc(NCCCN4CCOCC4)n3)c2c1`, for which the inhibition is -1.06% in [1]; -0.56% in assay [2]; -0.85% in [3]; 1.09% in assay [4]; 1.07% in assay [5]; 3.47% in [6]. Besides, the inhibition in assay [7] turned out to be 6.56%; in assay [8], 3.35%; in [9], 2.87%; in assay [10], 0.82%.

Turning to `N#Cc1ccc2c(-c3ccnc(NC4CC4)n3)c(-c3ccc(F)cc3)nn2c1`, the inhibition in assay [1] is 0.72%; in [2] it was -0.27%; in assay [3], -0.29%; in assay [4], 0.61%; in [5], -0.5%; in assay [6], 4.86%. Further, the inhibition in assay [7] came to 23.5%; in [8], 24.1%; in assay [9] it was 68.9%; in assay [10], 1.15%.

As to `Cc1nnc(-c2cccc(-c3ccc(C(=O)NCC4CC4)cc3)c2)o1`, the inhibition in assay [1] amounted to 1.27%; in [2], 1.21%; in assay [3], 5.19%; in assay [4], 2.14%; in [5] it was 4.28%; in assay [6], 7.04%. Moreover, the inhibition in assay [7] was determined as 10.7%; in [8], 12.9%; in assay [9], 5.76%; in [10], 2.51%.
